FBA Mtb inh: inhibitors of M. tuberculosis fructose-bisphosphate aldolase. P9WQA3. purified M. tuberculosis FBA, fluorescence read-out. inhibition, % at 1 µM. hit rate 2.3% among 360,000. AID 588726
Mtb hypoxia inh: reduces hypoxia-regulated biosensor signal in M. tuberculosis. M. tuberculosis hypoxia-regulated fluorescent reporter, fluorescence. fluorescence inhibition, % (test concentration not listed). hit rate 0.1% among 300,000; in the data active = fluorescence inhibition mostly above about 23%, no sharp cut-off; inactive = mostly below about 17%
GDH-TPI counter-1: GDH-TPI coupled enzyme inhibition counter-screen; AID 588335; GDH-TPI coupled enzyme counterscreen, NADH absorbance; inhibition, % at 4.8 µM; hit rate 1.2% among 360,000; in the data active = inhibition above about 30%
Mtb UGM inh: inhibitors of M. tuberculosis UDP-galactopyranose mutase; P9WIQ1; inhibition, % at 10 µM; purified UGM, fluorescence polarization probe displacement; hit rate 0.06% among 320,000; in the data active = inhibition above about 10%, passing the limit was not always enough
Target sequence (P9WIQ1 whole entry, looked up): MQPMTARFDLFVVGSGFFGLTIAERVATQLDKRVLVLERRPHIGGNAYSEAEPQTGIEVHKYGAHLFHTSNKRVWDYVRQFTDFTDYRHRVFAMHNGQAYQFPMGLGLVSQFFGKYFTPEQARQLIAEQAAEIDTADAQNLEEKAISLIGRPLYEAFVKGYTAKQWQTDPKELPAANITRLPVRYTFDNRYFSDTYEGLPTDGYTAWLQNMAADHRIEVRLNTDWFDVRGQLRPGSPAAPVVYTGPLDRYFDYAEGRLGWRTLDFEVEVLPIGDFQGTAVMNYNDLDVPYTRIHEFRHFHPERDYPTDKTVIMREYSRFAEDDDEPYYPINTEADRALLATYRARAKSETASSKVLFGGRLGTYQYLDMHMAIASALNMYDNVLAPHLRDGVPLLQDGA
FadD28 binding: M. tuberculosis FadD28 bisubstrate binding inhibition. AID 588549. hit rate 0.22% among 360,000. FadD28 bisubstrate probe binding, fluorescence polarization. inhibition, % at 12.5 µM; in the data active = inhibition above about 8.5%, passing the limit was not always enough
Rv3671c protease: inhibitors of M. tuberculosis serine protease Rv3671c; P9WHR9; hit rate 0.048% among 320,000; inhibition, % at 5.96 µM; in the data active = inhibition above about 38%;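 note: extracellular domain of Rv3671c used as enzyme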
Mtb FBA confirm: confirmation of M. tuberculosis fructose-bisphosphate aldolase inhibitors; shares compounds with FBA Mtb inh; purified M. tuberculosis FBA, fluorescence read-out; inhibition, % at 1 µM; hit rate 78% among 5,600
GDH-TPI counter-2: inhibits GDH-TPI coupling enzymes, flagging Mtb FBA hits. GDH-TPI coupled enzyme counterscreen, fluorescence. AID 652141. inhibition, % at 1 µM. shares compounds with FBA Mtb inh. hit rate 81% among 5,600; in the data active = inhibition above about 10%
GDH-TPI dose: counter-screen for M. tuberculosis FBA inhibitors: GDH-TPI dose response; IC50, µM; AID 652145; GDH-TPI coupled enzyme assay, fluorescence, artifact counterscreen; hit rate 79% among 170; shares compounds with FBA Mtb inh; call rule not given here
Of the large screens only hits and unclear results are named; the others gave an inactive call (follow-up assays come after a bar, where shown). This is a sample that favours compounds with a hit; in the whole collection about 3.5% have one here. Cut-off read from the data, not from the text of the source, unless noted: active = inhibition above about 27%; inactive = the rest.

O=C(C(=C([O-])c1ccccc1)[n+]1ccccc1)c1ccc([N+](=O)[O-])cc1	none (no result: FBA Mtb inh, GDH-TPI counter-1, Mtb UGM inh, FadD28 binding, Rv3671c protease)
CCCCc1cc(=O)oc2cc(OC(C)C(=O)NCc3ccccn3)c(Cl)cc12 (centres undefined)	none
CNC(=O)/C(C#N)=C/c1c(N2CCCCCC2)nc2c(C)cccn2c1=O	FBA Mtb inh 28.4 | Mtb FBA confirm active | GDH-TPI counter-2 184.1
O=C(C=Cc1ccc2c(c1)OCO2)NC1(C(=O)Nc2ccc3c(c2)OCO3)CCCCC1	none (no result: FBA Mtb inh, GDH-TPI counter-1, Mtb UGM inh, FadD28 binding, Rv3671c protease)
CCOC(=O)Cc1csc(/N=C/c2c(O)n(-c3ccc(C)cc3C)c(=O)c3ccccc23)n1	FBA Mtb inh 53 | Mtb FBA confirm 60 | GDH-TPI counter-2 42
Cc1ccc(S(=O)(=O)Nc2ccc(Nc3nccn4c(-c5ccccc5Oc5ccccc5)cnc34)cc2)cc1	none (no result: Mtb hypoxia inh, Mtb UGM inh, Rv3671c protease)
CC(=NOCC(=O)NN=Cc1ccccc1O)c1cccs1	none (no result: FBA Mtb inh, GDH-TPI counter-1, Mtb UGM inh, FadD28 binding, Rv3671c protease)
c1csc(-c2nc3ccccc3s2)c1	FBA Mtb inh 39.4 | Mtb FBA confirm inactive | GDH-TPI counter-2 inactive
CC1(C)Cc2c(C#N)c(N3CCN(C(=O)c4ccccc4)CC3)nc(Cc3ccccc3)c2CO1	none (no result: Mtb hypoxia inh)
N#Cc1c(NCCCO)nc(NCc2ccccc2)c2c1CCN(Cc1ccccc1)C2	FBA Mtb inh 32.1 (no result: Mtb hypoxia inh) | Mtb FBA confirm 115.7 | GDH-TPI counter-2 107.9
OC1CNc2c(ccc3ccccc23)C1 (centres undefined)	FBA Mtb inh 101 (no result: Mtb UGM inh, Rv3671c protease) | Mtb FBA confirm 175 | GDH-TPI counter-2 154
CCOC(=O)C1=C(C)NC2=C(C(=O)CCC2)C1c1cccnc1 (centres undefined)	FBA Mtb inh 36.1 | Mtb FBA confirm inactive | GDH-TPI counter-2 inactive
CN1CCc2c(sc3nc(SCC(=O)N4CCOCC4)nc(N)c23)C1	FBA Mtb inh 54 | Mtb FBA confirm inactive | GDH-TPI counter-2 inactive
O=C(NN=C/C(Br)=C/c1ccccc1)C(O)c1ccccc1 (centres undefined)	none (no result: FBA Mtb inh, GDH-TPI counter-1, Mtb UGM inh, FadD28 binding, Rv3671c protease)
CCOc1ccc2nc(NCCNC(=O)C3CC3)c(C)cc2c1	none (no result: Mtb hypoxia inh)
CCc1cccc2c(C(=O)COC(=O)c3c(C)noc3C)c[nH]c12	none

Screens: PubChem BioAssay, several laboratories
